According to PubChem BioAssay (Tox21):
Results filed as inconclusive are left out. Active and inactive are the calls of the source. Unless noted, calls follow the shape of the dose curve; as a rule, active = well fitted curve in the direction sought with a large enough effect in the repeat runs; inconclusive = weak or mixed curves; inactive = no such curve, though single readings can be large; an effect the other way counts as inactive or inconclusive.

What was measured:
[1] = qHTS assay to identify small molecule antagonists of the retinoid acid receptor (RAR) signaling pathway - cell viability counter screen (AID 1159551); also: nearly all actives have a fitted effect of over 35% in size
Procedure, shortened: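 C3RL4 RARE-luciferase line; cpds + retinol 1 uM final, 6 h, 37 C/5% CO2; CellTiter-Glo ATP luminescence, 30 min RT.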

[2] = qHTS assay to identify small molecule antagonists of the retinoic acid receptor (RAR) signaling pathway (AID 1159552; also: nearly all actives have a fitted effect of over 50% in size; also: potency is read from the fitted curve at half-maximal effect)
Procedure, shortened: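 Quantitative HTS in C3RL4 RARE-luciferase reporter cells. Compounds were added with 1 uM (final) retinol; luminescence was read after 6 hr.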

[3] = qHTS assay to identify small molecule agonists of the retinoic acid receptor (RAR) signaling pathway (AID 1159553); also: potency is read from the fitted curve at half-maximal effect
Procedure, shortened: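 RARE-luc C3RL4 cells; overnight attachment 37 C/5% CO2; compound (DMSO) 6 hr; luciferase reagent, 30 min RT; luminescence read-out.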

[4] = qHTS assay to identify small molecule antagonists of the estrogen related receptor (ERR) signaling pathway from Tox21 library - cell viability counter screen (AID 1224834); also: nearly all actives have a fitted effect of over 30% in size; also: potency is read from the fitted curve at half-maximal effect
Procedure, shortened: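 Multiplexed viability counter screen in ERR cells: 17.5 h compound exposure at 37 C, CellTiter-Fluor added, 30 min at 37 C/5% CO2, fluorescence read.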

[5] = qHTS assay to identify small molecule agonists of the constitutive androstane receptor (CAR) signaling pathway - cell viability counter screen (AID 1224836); also: nearly all actives have a fitted effect of over 45% in size; also: potency is read from the fitted curve at half-maximal effect
Procedure, shortened: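 Counter screen multiplexed with the CAR reporter readout: HepG2 cells co-transfected with hCAR and the CYP2B6-2.2kb construct receive a 15-concentration compound series and 0.75 uM PK11195 (final), then CellTiter-Fluor fluorescence is read after 23 h.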

[6] = qHTS assay to identify small molecule antagonists of the constitutive androstane receptor (CAR) signaling pathway - cell viability counter screen (AID 1224837); also: nearly all actives have a fitted effect of over 45% in size; also: potency is read from the fitted curve at half-maximal effect
Procedure, shortened: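 Read-out: CellTiter-Fluor fluorescence after 23 hr at 37 C/5% CO2. Cells: HepG2 double-stable for hCAR and CYP2B6-2.2kb. Compounds tested at 15 concentrations in the presence of CITCO, final concentration 50 nM.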

[7] = target: Nuclear receptor subfamily 1 group I member 3 (Homo sapiens) (UniProt Q14994); assay: qHTS assay to identify small molecule agonists of the constitutive androstane receptor (CAR) signaling pathway (AID 1224839); also: nearly all actives have a fitted effect of over 15% in size; also: potency is read from the fitted curve at half-maximal effect
Chain of Nuclear receptor subfamily 1 group I member 3 (Homo sapiens) (Q14994 whole entry, looked up): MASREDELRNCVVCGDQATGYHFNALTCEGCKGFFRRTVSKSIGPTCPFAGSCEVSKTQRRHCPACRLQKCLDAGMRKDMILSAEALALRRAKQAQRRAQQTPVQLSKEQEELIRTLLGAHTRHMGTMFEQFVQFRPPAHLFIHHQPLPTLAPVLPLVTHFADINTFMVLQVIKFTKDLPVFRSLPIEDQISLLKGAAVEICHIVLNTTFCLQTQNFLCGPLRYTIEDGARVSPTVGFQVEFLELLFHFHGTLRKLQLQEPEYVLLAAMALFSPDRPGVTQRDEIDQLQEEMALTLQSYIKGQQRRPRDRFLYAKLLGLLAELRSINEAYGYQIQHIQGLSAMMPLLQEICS
Procedure, shortened: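 A 15-concentration quantitative screen uses HepG2 cells co-transfected stably with human CAR and CYP2B6-2.2kb reporter. Treatment lasts 24 h with 0.75 uM PK11195 final present; ONE-Glo luminescence is the signal.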

[8] = qHTS assay to identify small molecule antagonists of the estrogen related receptor signaling pathway with the pleiotropic PPARgamma coactivator (PGC) from Tox21 10K library - cell viability counter screen (AID 1224840; active = well fitted cell-killing curve with a large enough effect in the repeat runs, not every such curve was filed as active; also: nearly all actives have a fitted effect of over 40% in size; also: potency is read from the fitted curve at half-maximal effect)
Procedure, shortened: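 Fluorescence read-out of CellTiter-Fluor viability reagent, added after cells had been exposed to compound in DMSO for 17.5 h at 37 C; 30 min development at 37 C/5% CO2. Cells: PGC/ERR line, 2,000/well.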

[9] = qHTS assay to identify small molecule antagonists of the estrogen related receptor signaling pathway with the pleiotropic PPARgamma coactivator (PGC) from Tox21 10K library (AID 1224841; call rule not given here; also: actives are mostly falling curves and most rising ones were filed inactive; nearly all actives have a fitted effect of over 50% in size; also: potency is read from the fitted curve at half-maximal effect)
Procedure, shortened: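 Luminescence read-out (One-Glo luciferase reagent, 30 min at room temperature) from PGC/ERR cells exposed to DMSO-dissolved test compounds for 18 h at 37 C; cells, 2,000 per well, had been preincubated 6 h before compound transfer.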

[10] = qHTS assay to identify small molecule agonists of the estrogen related receptor signaling pathway with the pleiotropic PPARgamma coactivator (PGC) from Tox21 10K library (AID 1224842); also: nearly all actives have a fitted effect of over 15% in size; also: potency is read from the fitted curve at half-maximal effect
Procedure, shortened: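 PGC/ERR reporter cell line, 2,000 cells per well, incubated 6 h at 37 C before 23 nL compound in DMSO was added. After 18 h at 37 C, One-Glo luminescence read following 30 min at room temperature.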

[11] = target: Thyrotropin receptor (Homo sapiens) (UniProt P16473); assay: qHTS assay to identify small molecule agonists of the thyroid stimulating hormone receptor (TSHR) signaling pathway (AID 1224843; calls by dose curve; also: nearly all actives have a fitted effect of over 45% in size; also: potency is read from the fitted curve at half-maximal effect)
Chain of Thyrotropin receptor (Homo sapiens) (P16473 whole entry, looked up): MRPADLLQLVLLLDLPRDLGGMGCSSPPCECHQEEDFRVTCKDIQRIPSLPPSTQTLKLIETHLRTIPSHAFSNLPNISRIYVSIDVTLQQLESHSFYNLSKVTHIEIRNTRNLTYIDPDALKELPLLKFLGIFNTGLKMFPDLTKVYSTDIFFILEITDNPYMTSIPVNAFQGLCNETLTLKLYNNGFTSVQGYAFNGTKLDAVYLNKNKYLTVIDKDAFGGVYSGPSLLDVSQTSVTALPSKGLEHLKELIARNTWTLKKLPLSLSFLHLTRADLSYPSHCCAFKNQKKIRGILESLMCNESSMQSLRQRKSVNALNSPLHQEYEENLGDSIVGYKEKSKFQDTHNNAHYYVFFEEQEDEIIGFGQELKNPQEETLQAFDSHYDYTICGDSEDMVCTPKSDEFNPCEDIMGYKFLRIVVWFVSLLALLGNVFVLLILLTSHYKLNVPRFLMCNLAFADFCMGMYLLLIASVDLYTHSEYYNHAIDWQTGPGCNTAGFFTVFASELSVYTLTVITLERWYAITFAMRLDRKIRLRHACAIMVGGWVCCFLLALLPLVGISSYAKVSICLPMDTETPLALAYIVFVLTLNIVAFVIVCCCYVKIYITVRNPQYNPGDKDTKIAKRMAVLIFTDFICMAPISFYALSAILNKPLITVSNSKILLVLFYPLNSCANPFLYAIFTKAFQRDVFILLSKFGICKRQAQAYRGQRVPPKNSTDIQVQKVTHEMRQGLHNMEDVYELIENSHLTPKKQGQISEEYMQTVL
Procedure, shortened: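 Agonist-mode screen: TSHR HEK293 cells received test chemicals for half an hour at room temperature, then HTRF cAMP detection reagents for one hour prior to fluorescence measurement. Each chemical ran as a 15-concentration series, triplicated.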

[12] = qHTS assay to identify small molecule agonists of the RXR signaling pathway - cell viability counter screen (AID 1159529); also: nearly all actives have a fitted effect of over 50% in size; also: potency is read from the fitted curve at half-maximal effect
Procedure, shortened: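 Cell viability is measured by CellTiter-Glo luminescence, 30 min at room temperature, in wells already read for beta-lactamase. Engineered HEK 293T cells (RXR-alpha-UAS-bla) are dosed 16 hr at 37 C. Tetraoctyl ammonium bromide serves as positive control.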

[13] = target: Luciferin 4-monooxygenase (Photinus pyralis) (UniProt P08659); assay: qHTS assay to identify small molecule inhibitors of firefly luciferase (AID 1224835); also: nearly all actives have a fitted effect of over 25% in size; also: potency is read from the fitted curve at half-maximal effect
Chain of Luciferin 4-monooxygenase (Photinus pyralis) (P08659 whole entry, looked up): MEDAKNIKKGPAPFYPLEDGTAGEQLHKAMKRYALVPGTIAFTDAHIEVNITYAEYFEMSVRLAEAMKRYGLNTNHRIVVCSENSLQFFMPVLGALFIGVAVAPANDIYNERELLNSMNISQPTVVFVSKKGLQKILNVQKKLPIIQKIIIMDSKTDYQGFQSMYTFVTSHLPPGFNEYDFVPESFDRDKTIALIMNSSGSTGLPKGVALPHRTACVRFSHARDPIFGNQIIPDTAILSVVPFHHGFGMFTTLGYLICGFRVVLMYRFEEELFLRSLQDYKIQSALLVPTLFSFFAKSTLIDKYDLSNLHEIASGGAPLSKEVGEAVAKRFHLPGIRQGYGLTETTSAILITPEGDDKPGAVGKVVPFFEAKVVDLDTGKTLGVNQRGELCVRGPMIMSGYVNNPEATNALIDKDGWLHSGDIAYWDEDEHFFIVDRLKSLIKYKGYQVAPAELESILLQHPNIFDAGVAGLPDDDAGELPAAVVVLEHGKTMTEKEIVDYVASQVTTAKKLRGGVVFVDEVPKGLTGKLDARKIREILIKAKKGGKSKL
Procedure, shortened: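 Biochemical qHTS: compounds run as interplate titrations against purified firefly enzyme, with D-luciferin and ATP each at its KM concentration. Light output recorded by CCD imaging.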

[14] = target: Nuclear receptor subfamily 1 group I member 3 (Homo sapiens) (UniProt Q14994); assay: qHTS assay to identify small molecule antagonists of the constitutive androstane receptor (CAR) signaling pathway (AID 1224838);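 also: HepG2 cells stably expressing hCAR with CYP2B6 luciferase reporter stimulated by CITCO; nearly all actives have a fitted effect of over 40% in size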; also: potency is read from the fitted curve at half-maximal effect
Procedure, shortened: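 Read-out: ONE-Glo luciferase luminescence after 30 min at room temperature. HepG2-CYP2B6-hCAR double-stable cells, compounds in 15-point titration plus 50 nM CITCO final, 24 h at 37 C/5% CO2.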

[15] = qHTS assay to identify small molecule antagonists of the estrogen related receptor (ERR) signaling pathway - cell viability counter screen (AID 1224818); also: series mostly up to about 46 µM
Procedure, shortened: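 Fluorescence from CellTiter-Fluor, read 30 min after reagent addition at 37 C, measured viability of ERR cells exposed to compounds for 17.5 h. Cells had settled 6 h before dosing.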

[16] = qHTS assay to identify small molecule antagonists of the estrogen related receptor signaling pathway with the pleiotropic PPARgamma coactivator (PGC) cell viability counter screen (AID 1224822; also: series mostly up to about 46 µM)
Procedure, shortened: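 Fluorescence read-out of CellTiter-Fluor after 30 min at 37 C; PGC/ERR cells, 2,000 per well, had been exposed to DMSO-dissolved compounds for 17.5 h following a 6 h pre-incubation.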

[17] = qHTS assay to identify small molecule agonists of the estrogen related receptor (ERR) signaling pathway (AID 1224820)
Procedure, shortened: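 An ERR cell line provided by NTP was seeded at 2,000 cells per well and allowed to settle for 6 h before compounds in DMSO were added. After 18 h at 37 C, luciferase activity was measured by One-Glo luminescence.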

[18] = qHTS assay to identify small molecule agonists of the estrogen related receptor signaling pathway with the pleiotropic PPARgamma coactivator (PGC) (AID 1224823)
Procedure, shortened: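 Compounds dissolved in DMSO are added by pin tool to PGC/ERR cells that have settled for 6 h, and incubation continues 18 h at 37 C. Reporter output is measured as One-Glo luminescence.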

Measured: Potency

CC(=O)C(Cl)(Cl)Cl
active: [2] 29.6 µM | [4] 20.9 µM | [5] 16.6 µM | [6] 20.9 µM | [8] 23.5 µM | [9] 8.34 µM
inactive: [1] | [3] | [7] | [10] | [11]

O=C(CCl)Nc1ccccc1
active: [4] 30.6 µM | [6] 48.6 µM | [14] 54.5 µM | [8] 24.3 µM | [9] 8.63 µM
inactive: [12] | [13] | [7] | [10] | [11]

Fc1cccc(Cl)c1CCl
inactive: [1] | [2] | [3] | [4] | [13] | [5] | [6] | [14] | [8] | [11]

O=C(CBr)c1ccc(O)cc1
active: [2] 54.5 µM
inactive: [12] | [5] | [6] | [9] | [10]

CCCCCCCCCCCCCN1CC(C)OC(C)C1 (configuration not stated)
inactive: [1] | [2] | [3] | [4] | [13] | [5] | [6] | [8] | [11]

CC1CCC(C(C)C)C(OC(=O)c2ccccc2N)C1 (configuration not stated)
active: [12] 17.1 µM
inactive: [13] | [5] | [6] | [14] | [10] | [11]

Nc1ccc(Cl)cc1C(=O)c1ccccc1
inactive: [12] | [5] | [8] | [11]
active: [10] 54.5 µM

CN(C)c1ccc(N=Nc2ccccc2)cc1
active: [3] 0.097 µM | [4] 43.3 µM | [13] 0.252 µM
inactive: [1] | [2] | [11]

CC(C)(C)C(O)C(Oc1ccc(-c2ccccc2)cc1)n1cncn1 (configuration not stated)
inactive: [13] | [14] | [8] | [10]
active: [12] 54.9 µM | [9] 54.5 µM

O=C(O)COc1nc(Cl)c(Cl)cc1Cl
inactive: [1] | [2] | [3] | [15] | [16] | [4] | [13] | [5] | [6] | [14] | [7] | [8] | [11]

O=C1c2ccccc2C(=O)C1C(=O)C(c1ccccc1)c1ccc(Cl)cc1 (configuration not stated)
active: [9] 6.11 µM
inactive: [1] | [2] | [3] | [13] | [6] | [10] | [11]

C=CCC1=C(C)C(OC(=O)C2C(C=C(C)C)C2(C)C)CC1=O (configuration not stated)
inactive: [3] | [15] | [17] | [16] | [18] | [13] | [6] | [10]
active: [12] 58.3 µM | [7] 16.3 µM | [9] 20.5 µM

NNC(=O)c1ccccc1
inactive: [1] | [2] | [4] | [13] | [5] | [14] | [8] | [11]
active: [3] 1.77 µM | [7] 62.8 µM

O=C(Nc1ccc2[nH]ccc2c1)c1cc2cc(F)ccc2n1Cc1cccc(F)c1
inactive: [1] | [3] | [13] | [5] | [9]
active: [2] 68.6 µM | [4] 61.1 µM | [6] 61.1 µM | [7] 27.3 µM | [10] 2.73 µM

Oc1ccc(C2(c3ccc(O)cc3)c3ccccc3-c3ccccc32)cc1
active: [12] 38.9 µM | [4] 68.6 µM | [6] 61.1 µM | [8] 61.1 µM | [11] 54.5 µM
inactive: [13] | [10]

CCOC(=O)C1(c2ccccc2)CCN(CCC(C#N)(c2ccccc2)c2ccccc2)CC1
inactive: [1] | [2] | [3] | [4] | [13] | [5] | [6] | [14] | [8] | [11]

COP(=S)(OC)Oc1cc(Cl)c(Br)cc1Cl
inactive: [1] | [2] | [3] | [4] | [5] | [6] | [14] | [8] | [11]
active: [7] 54.5 µM

CCCCCCCCCCCCBr
inactive: [1] | [2] | [3] | [4] | [5] | [6] | [14] | [7] | [8] | [11]

FC(F)(F)c1cccc(C2=CCN(CCc3ccc4ccccc4c3)CC2)c1
inactive: [1] | [2] | [3] | [4] | [13] | [5] | [6] | [14] | [7] | [8] | [9] | [10]

CC(C)[C@H](C(=O)OC(C#N)c1cccc(Oc2ccccc2)c1)c1ccc(OC(F)F)cc1 (some centres not stated)
inactive: [1] | [2] | [3] | [4] | [13] | [6] | [14] | [7] | [8] | [10] | [11]
